V-ATPase pHluor – yeast V-ATPase proton transport regulation by pHLuorin; AID 504577; response, % at 10 µM; actives 0.37% (n = 350,000); S. cerevisiae, pHLuorin cytosolic pH fluorescence; in the data active = response mostly above about 7.3%, no sharp cut-off; inactive = mostly below about 5.4%; note: actives read high
AI-2 QS modul – Vibrio harveyi AI-2 quorum sensing modulation; actives 0.4% (n = 300,000); Vibrio harveyi JMH597 AI-2 luminescence/OD600 ratio, 9 h; stronger effect = lower value; strain lacks LuxN and CqsS sensors; 0 = neutral-control median; AID 2094; activity change, % at 7.5 µM; in the data active = activity change below about -75%, passing the limit was not always enough;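 note: luminescence divided by OD600 gain over 9 h not by final OD600 alone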
Efflux pump mplx – blocks antifungal efflux pumps in multiplex yeast assay; S. cerevisiae Candida pump triplex, Nile Red efflux; inhibition, % at 10 µM; actives 0.44% (n = 330,000); AID 485275;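 active = plate passing quality check with inhibition over a set limit, or well fluorescence over plate mean plus 4 SD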;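 note: Nile Red retained in pooled yeast measured as flow cytometry median fluorescence; 0% = buffer negative control and 100% = Enniatin B positive control; higher means more Nile Red kept so more efflux inhibition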
ATG4B inhibitor – inhibitors of human ATG4B cysteine protease; Q9Y4P1; ATG4B cleavage of LC3-PLA2, NBD-HPC fluorescence, 1 h; inhibition, % at 8.33 µM; actives 0.51% (n = 340,000); AID 504462; in the data active = inhibition above about 40%
Target sequence (Q9Y4P1 whole entry, looked up): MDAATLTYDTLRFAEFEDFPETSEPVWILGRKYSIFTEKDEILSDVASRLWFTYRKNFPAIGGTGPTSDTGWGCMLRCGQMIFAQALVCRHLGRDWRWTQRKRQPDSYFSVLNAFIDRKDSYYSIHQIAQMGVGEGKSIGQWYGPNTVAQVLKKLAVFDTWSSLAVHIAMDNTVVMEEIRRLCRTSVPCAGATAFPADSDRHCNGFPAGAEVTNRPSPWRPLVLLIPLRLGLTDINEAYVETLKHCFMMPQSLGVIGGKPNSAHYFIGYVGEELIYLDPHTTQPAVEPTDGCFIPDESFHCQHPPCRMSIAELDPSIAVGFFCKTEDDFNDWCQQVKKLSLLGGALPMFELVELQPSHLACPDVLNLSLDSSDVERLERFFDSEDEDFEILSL
SUMO Mot1 rescue – inhibitors of SUMOylation pathway: yeast Mot1-301 growth rescue; actives 1% (n = 320,000); S. cerevisiae Mot1-301 growth rescue, ATP luminescence, 38.5C; percent above DMSO median, 100 means doubled; growth rescue, % at 18.8 µM;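 active = every valid replicate shows activation above 250% relative to neutral control wells; inactive = the rest, any valid replicate at or below 250%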;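 note: OY570 slx delta 5 strain wells were the positive control but not used for scaling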
ATG4B conf – confirmation of human ATG4B inhibitors; AID 504757; ATG4B protease fluorescent substrate cleavage assay; inhibition, % at 8.33 µM; shares compounds with ATG4B inhibitor; actives 92% (n = 320); in the data active = inhibition above about 39%
PLA2 ctr – PLA2 (human) inhibition in ATG4B counter-screen; shares compounds with ATG4B inhibitor; purified PLA2, NBD-C6-HPC fluorescence, 45 min; inhibition, % at 8.33 µM; actives 66% (n = 1,600); in the data active = inhibition above about 50%
Target sequence (P04054 whole entry, looked up): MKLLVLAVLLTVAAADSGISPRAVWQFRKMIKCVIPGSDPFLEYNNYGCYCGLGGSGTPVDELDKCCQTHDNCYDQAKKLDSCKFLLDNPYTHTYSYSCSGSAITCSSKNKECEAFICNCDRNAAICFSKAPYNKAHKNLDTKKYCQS
* hit, by the source's call; · = no result shown. Only some compounds are listed: those with a hit (about 2.5% of all), similar ones and a draw of the others.

SMILES	V-ATPase pHluor	AI-2 QS modul	Efflux pump mplx	ATG4B inhibitor	SUMO Mot1 rescue	PLA2 ctr	others
O=[N+]([O-])c1cccc(-c2cn3nc(-c4ccccc4)c(-c4ccccc4)nc3n2)c1	-2.8	3.8	-0.1	-6.1	7.2	·
Cn1c(COc2ccc(Br)cc2)nnc1SC1CCc2ccccc2C1=O (configuration not stated)	2.7	25.6	0.0	49.5*	35.6	62.4*
O=C(Nc1cccc(Cl)c1N1CCCC1)c1ccc([N+](=O)[O-])o1	1.2	7.9	-0.1	2.8	-3.2	·
CCCc1nnc(SCC(=O)N2CCCC(C)C2)n1CC1CCCO1 (configuration not stated)	-2.6	24.7	-0.1	-11.2	-11.2	·
O=C1OC(c2cccs2)=N/C1=C\c1ccc(-c2cccc(Cl)c2)o1	5.6	27.5	0.7	70.6*	6.9	42.6	ATG4B conf=54.8*
COC(=O)N/N=C/c1cn(Cc2ccc(Cl)cc2Cl)c2ccccc12	-1.9	18.1	-0.1	53.3*	-14.0	60.8*
O=C(c1ccc(OC2CCN(Cc3ccc(C(F)(F)F)cc3)CC2)cc1)N1CCCCC1	-2.6	30.1	0.1	40.9*	135.4	51.2*
COc1ccc(-c2csc(NC(=O)c3ccccc3NS(=O)(=O)c3ccc(C)cc3)n2)cc1	-6.9	69.1	-0.2	74.4*	6.4	67.7*
Cc1cccc2c1N(CCOc1ccc(C(C)(C)C)cc1)C(=O)C2=O	-4.3	10.5	-0.2	57.3*	3.9	14.3	ATG4B conf=51.8*
CS(=O)(=O)c1ccc(Cl)c(NC(=O)c2cccc(N3C(=O)CCC3=O)c2)c1	-4.5	8.9	-0.2	-7.8	-5.7	·
CCC(NC(=S)NCc1ccc(F)cc1)c1ccc(C(C)C)cc1 (configuration not stated)	-0.2	9.2	-0.1	53.9*	13.3	76.8*
N#Cc1ccc(OCC(=O)Nc2ccccc2NS(=O)(=O)c2cccs2)cc1	-3.9	2.2	0.0	-10.7	-10.9	·
CS(=O)(=O)Nc1ccc(C2=NN(C(=O)C3CCCCC3)C(c3cccs3)C2)cc1 (configuration not stated)	-0.4	18.4	-1.1	76.7*	-1.9	80.8*
COc1cccc(-c2ccc3ncnc(NCc4cccc(C)c4)c3c2)c1	4.8	·	-0.1	40.1*	-2.2	49.8
COc1ccc(NC(=O)NC[C@@H]2CC[C@@H](Cc3ccc(-c4ccccc4)cc3)O2)cc1	-2.1	·	-0.1	40.4*	·	74.0*
O=C(c1ccc(OC2CCN(Cc3ccccc3OC(F)F)CC2)cc1)N1CCCC1	2.4	6.0	-0.2	41.7*	2.5	52.2*
Cc1ccc(C)c(CN2CCN(c3ncccn3)CC2)c1	-0.3	20.6	-0.1	7.3	-0.3	·
COCCCNC(=S)N1CCN(c2nc(C)nc3sc4c(c23)CCCC4)CC1	-3.6	-1.3	0.1	46.8*	-2.7	62.6*
CC(Sc1ccc(Cl)cc1)C(=O)Nc1ccccc1-c1ccccc1 (configuration not stated)	2.3	15.9	0.2	50.1*	-15.3	33.8	ATG4B conf=70.9*
COc1ccccc1CN(C)CC(=O)Nc1ccccc1-c1ccccc1	-18.2	10.4	-0.2	39.4	6.4	·
CCC(C)c1ccccc1NC(=O)COC(=O)c1ccc2[nH]c3c(c2c1)CCCC3 (configuration not stated)	0.1	34.7	-7.4	41.7*	-12.5	56.9*
CN(C)c1cccc(C(=O)n2cc(C(=O)c3cc(F)ccc3O)cn2)c1	1.7	34.8	0.3	50.9*	231.5	1.7	ATG4B conf=50.3*
CCOc1cc(C=NNC(=O)c2cccc(S(=O)(=O)N3CCCC3)c2)ccc1O	0.4	·	0.3	-1.9	-12.4	·
COc1ccc(S(=O)(=O)N(Cc2cccs2)C2CCCC2)cc1	-0.2	25.8	0.1	50.3*	-8.5	53.5*
C[N+]1(C)CC[C@H](OC(=O)[C@@](O)(c2ccccc2)C2CCCC2)C1	-3.9	12.4	0.0	-5.9	2.6	·
SMILES	V-ATPase pHluor	AI-2 QS modul	Efflux pump mplx	ATG4B inhibitor	SUMO Mot1 rescue	PLA2 ctr	others
Cc1nc2cc(NC(=O)Nc3ccc(Br)cc3)ccc2o1	1.3	12.7	-0.2	-8.6	-14.2	·
O=S(=O)(c1ccccc1)N1CCNCC1	-2.6	7.3	-0.1	6.9	15.4	·
CC(C)Cn1c(SC(C)C(=O)Nc2ccc3c(c2)OCCO3)nc2ccccc2c1=O (configuration not stated)	-2.2	19.0	·	49.4*	·	55.1*
CCCCNC(=O)c1ccccc1NC(=O)CCSc1ccccc1	1.7	23.6	0.0	-1.0	·	·
COc1ccc(-c2ccc3c(c2)S(=O)(=O)c2cccc(C(=O)NCc4cccc(OC(F)(F)F)c4)c2C3=O)cc1OC	-18.9	·	-0.1	70.0*	-3.0	69.7*
O=C(Nc1ccccc1)c1cc2n(n1)C(C(F)(F)F)CC(C1CC1)N2 (configuration not stated)	3.4	14.4	0.0	-13.1	19.8	·
COc1ccc2[nH]c3c(c2c1)CCN1C(=O)C(CC(=O)NCCCn2ccnc2)C[C@H](C(=O)N2CCCCC2)[C@@]31CCc1ccccc1 (some centres not stated)	-2.2	·	-0.1	·	·	·
CCC(=O)NC(=S)Nc1cccc(Cl)c1N1CCCCC1	0.9	12.8	-0.1	41.9*	-5.9	39.1	ATG4B conf=60.5*
Cc1ccnc(NC(c2ccccc2)c2ccc3cccnc3c2O)c1 (configuration not stated)	0.0	·	·	13.1	·	·
COc1cccc(CN(C(=O)c2cccc(OC)c2)C2CCS(=O)(=O)C2)c1 (configuration not stated)	0.7	12.8	0.0	-5.7	-2.0	·
O=C(Nc1cccc(-c2cccc(Cl)c2)c1)C1CCN(CC2CCOC2)CC1 (configuration not stated)	-4.3	-0.1	0.1	-9.4	194.5	·
NC(=O)NC[C@@H]1CC[C@@H](Cc2ccc(-c3ccccc3)cc2)O1	-1.7	·	-0.2	79.8*	·	81.1*
COc1ccc(C)cc1S(=O)(=O)N(CC(=O)Nc1cccc([N+](=O)[O-])c1)c1cc(C)cc(C)c1	4.8	9.2	-0.1	82.8*	22.7	85.6*
COc1ccccc1-n1cnnc1SCC(=O)NCC1CCCO1 (configuration not stated)	-0.6	19.9	-0.5	0.1	-16.0	·
O=C(NCCc1c[nH]c2ccccc12)Nc1ccccc1	2.1	-4.8	0.4	-0.4	-8.3	·
CC1/C(=N/O)CC(c2ccccc2)N(C)C1c1ccccc1 (configuration not stated)	2.7	11.3	0.0	56.8*	-69.5	48.2
COc1ccc(/C=C2\SC(=S)N(CCCC(=O)NNC(=O)c3ccccc3O)C2=O)cc1	1.1	9.0	0.0	49.1*	18.4	-5.5
c1ccc(OCc2nnnn2-c2ccccc2)cc1	0.8	7.8	0.3	42.1*	176.3	-2.4
COc1cc(C(=O)COC(=O)C2CCCCC2)cc(OC)c1OC	-0.2	·	0.1	-5.3	-3.3	·
